Compounds with a hit are over-represented: about 11% of the library has one in this group of screens.
hNpr1 antagonist – Natriuretic polypeptide receptor (hNpr1) antagonism - Primary qHTS; 76,000 tested, 1.6% active; HEK293 hNpr1 GloSensor cGMP, ANP-stimulated luminescence; Atrial natriuretic peptide receptor 1 (Homo sapiens), P16066; Potency, µM (highest dose often 46.3 µM), actives largely listed as inhibitors; calls by dose curve; further: nearly all actives have a fitted effect of over 60% in size
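HEK293 cells stably expressing human Npr1 and cGMP GloSensor pGS-40F, loaded 2 h with 2% GloSensor reagent, given compound 30 min at room temperature. Luminescence read before and 20 min after 0.1 nM hNppA.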
NIH3T3 tox – Cytotoxic Profiling in NIH 3T3 Cell Line of Diverse Libraries Using Quantitative High-Throughput Screening. Potency, µM (series often up to 96.7 µM), hits mostly inhibitors. AID 1345082, 2018. 94,000 tested, 4.3% active. NIH 3T3 viability, CellTiter-Glo ATP luminescence, 48-72 h; further: nearly all actives have a fitted effect of over 55% in size
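Cytotoxicity was measured by CellTiter-Glo ATP luminescence after 48 or 72 h compound exposure at 37 °C. Mouse NIH 3T3 fibroblasts were seeded at 400 cells/well and dosed by 23 nL pin transfer.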
HEK293 tox – Cytotoxic Profiling in HEK 293 Cell Line of Diverse Libraries Using Quantitative High-Throughput Screening | HEK 293 viability, ATP luminescence (CellTiter-Glo), 48-72 h | Potency, µM (highest dose often 115 µM), most hits filed as inhibitors | 94,000 tested, 6.6% active; further: nearly all actives have a fitted effect of over 60% in size
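HEK 293 cells at 250 cells/well were exposed to compounds by pintool transfer for 48 or 72 hr at 37 degree Celsius, 5% CO2. Viability was read as ATP-coupled luminescence with CellTiter-Glo after 10 min at room temperature.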
FLuc inh – Firefly luciferase inhibition profiling of diverse chemical library using quantitative high-throughput screening; Luciferin 4-monooxygenase (Photinus pyralis), P08659; purified P. pyralis luciferase, luminescence, biochemical; Potency, µM (highest dose often 115 µM), actives largely listed as inhibitors; 76,000 tested, 2.5% active; further: nearly all actives have a fitted effect of over 65% in size
Target sequence (P08659 whole entry, looked up): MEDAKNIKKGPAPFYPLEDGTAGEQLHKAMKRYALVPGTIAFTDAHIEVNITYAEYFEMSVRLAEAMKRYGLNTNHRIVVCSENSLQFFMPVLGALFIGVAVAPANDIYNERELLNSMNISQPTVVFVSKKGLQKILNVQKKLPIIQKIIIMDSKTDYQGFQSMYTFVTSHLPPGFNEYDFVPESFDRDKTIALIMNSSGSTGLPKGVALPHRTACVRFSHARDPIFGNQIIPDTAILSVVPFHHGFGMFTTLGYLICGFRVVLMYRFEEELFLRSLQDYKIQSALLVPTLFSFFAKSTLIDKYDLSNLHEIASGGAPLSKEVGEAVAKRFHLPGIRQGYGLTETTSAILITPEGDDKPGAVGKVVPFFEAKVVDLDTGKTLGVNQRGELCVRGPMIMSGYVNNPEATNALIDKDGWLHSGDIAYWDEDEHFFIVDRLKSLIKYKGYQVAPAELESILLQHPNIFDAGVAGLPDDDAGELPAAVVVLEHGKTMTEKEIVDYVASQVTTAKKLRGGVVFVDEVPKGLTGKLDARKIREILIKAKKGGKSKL
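Luminescence read by CCD imaging after purified firefly luciferase (10nM final) was added to substrate buffer holding 10uM D-luciferin and 10uM ATP, pH 7.5, pre-dosed with compound.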
Each line names hits and unclear results; the compound was inactive in the other large screens. Unless noted, the call rests on the fitted dose curve; in most records, active means well fitted curve in the direction sought with a large enough effect; inconclusive means small, poorly fitted or top-dose-only effect, or another doubt; inactive means no such curve, though single readings can be large; an effect the other way counts as inactive or inconclusive.

O=C(Cc1cccc(Cl)c1)NCc1c[nH]c2ncccc12	HEK293 tox inconclusive, FLuc inh inconclusive
COc1ccccc1-c1ccc(CN2CCC(N[S+](=O)([O-])c3cccc(C(F)(F)F)c3)C2)cc1 (centres undefined)	NIH3T3 tox 13µM, HEK293 tox 20µM (no result: hNpr1 antagonist, FLuc inh)
C=CCCOC(=O)N1CCC(=O)N(CC=C)C[C@H]2COc3ccccc3[C@H]21	NIH3T3 tox inconclusive (no result: hNpr1 antagonist, FLuc inh)
COc1ccc(NC(=O)c2ccc3c(c2)C2(CCCN(C)C2)CN3C)cc1 (centres undefined)	NIH3T3 tox inconclusive, HEK293 tox inconclusive
O=C(O)COc1ccc(-c2nccc3c2C(=O)N(Cc2c[nH]c4ccccc24)CC(CNC(=O)c2cccc(Cl)c2)O3)cc1 (centres undefined)	NIH3T3 tox 32µM
Cn1ccc(NC(=O)c2ccc3c(c2)C2(CCN(CC4CC4)C2)CN3Cc2ccccc2)n1 (centres undefined)	NIH3T3 tox inconclusive, HEK293 tox 32µM
COc1cccc(-c2ccccc2CN)c1	none (no result: hNpr1 antagonist, FLuc inh)
O=C(c1ccc(C(F)(F)F)cc1)N1CCN(c2ccc3nnc(-c4ccccc4)n3n2)CC1	none (no result: hNpr1 antagonist, FLuc inh)
COCCCn1c(=O)c(C(=O)N(C)C)nc2cccnc21	none (no result: hNpr1 antagonist, FLuc inh)
COc1ccc(CNC(=O)C2CCN(C(=O)c3ncn4c3COC(c3ccc(C)cc3)C4)CC2)cc1 (centres undefined)	FLuc inh 40µM
COc1ccc(-c2cc(N3CCCC(NC(=O)c4ccccc4)C3)n[nH]2)cc1 (centres undefined)	NIH3T3 tox inconclusive, HEK293 tox inconclusive, FLuc inh 22.4µM
O=C1NC(=NC2CCCCC2)C2(CCN(Cc3cccnc3)CC2)N1c1cc(F)cc(F)c1	NIH3T3 tox 28.2µM (no result: hNpr1 antagonist, FLuc inh)
Cc1ccccc1-c1[nH]nc2ncc(-c3ccccc3O)nc12	NIH3T3 tox inconclusive, HEK293 tox 63µM
Cc1ccc(C(=O)N2CCCCCCNC(=O)[C@@H]3C[C@@H](c4nc(Cc5ccccc5)no4)C[C@@H]32)s1	NIH3T3 tox inconclusive, HEK293 tox 79.4µM
O=C1CCCCC(Cc2ccccc2)(C(=O)N2CCc3ccccc3C2)N1 (centres undefined)	HEK293 tox inconclusive
COc1ccc(CNC(=O)C[C@@H]2CCNC[C@@H]2Cc2cc(CC3CCCCC3)on2)cc1	hNpr1 antagonist inconclusive, NIH3T3 tox 28µM, HEK293 tox 28µM
Cc1noc(C)c1S(=O)(=O)N1CCCN(Cc2ccncc2)C(c2ccccc2)CC(=O)NCC1 (centres undefined)	HEK293 tox inconclusive
COc1ccc(-c2cc(-c3cccc(CO)c3)cn3cncc23)cc1	NIH3T3 tox 56.2µM, HEK293 tox 79.4µM
Cc1ccc(-c2noc([C@@H]3C[C@H](NS(=O)(=O)c4ccc5ccccc5c4)CN3C)n2)cc1	NIH3T3 tox inconclusive, HEK293 tox inconclusive, FLuc inh 20µM
CC(C)(C)CN1CCOC[C@H]1c1ncc(-c2ccc(Cl)s2)[nH]1	NIH3T3 tox inconclusive, HEK293 tox 79µM
COc1ccc(Nc2ccnc(N3CCC(N[S+](=O)([O-])c4c(C)noc4C)CC3)n2)cc1	NIH3T3 tox 40µM, HEK293 tox 45µM (no result: hNpr1 antagonist, FLuc inh)
O=C1Cc2c(-c3ccccc3Oc3ccccc3)n[nH]c2CN1Cc1ccccn1	NIH3T3 tox inconclusive, HEK293 tox inconclusive
O=C(O)c1ccc(CN2CCOC[C@H]2c2ncc(-c3ccc(Cl)s3)[nH]2)cc1	none
Cc1ccc(-c2cccc(CN3CCCC3C(=O)NCC3CC3)c2)cc1Cl (centres undefined)	NIH3T3 tox inconclusive, HEK293 tox 31.6µM (no result: hNpr1 antagonist, FLuc inh)
CCOC(=O)[C@H]1[C@@H](O)C(=O)N(Cc2ccccc2)C12CCN(C(=O)Cc1ccccc1)CC2	NIH3T3 tox inconclusive (no result: hNpr1 antagonist, FLuc inh)
Cc1ccc(CN2CCC3(CC2)CC(=O)N(c2ccccc2)c2ccccc2O3)cc1	NIH3T3 tox 39.8µM, HEK293 tox 31.6µM
O=C(c1ccccc1Cl)N1CCN(C(=O)c2nc3cccnc3n(C3CCCC3)c2=O)CC1	NIH3T3 tox inconclusive (no result: hNpr1 antagonist, FLuc inh)
CN(C)c1ccc(CN2CCCC3(C2)C(=NC2CCCC2)NC(=O)N3c2cc(F)cc(F)c2)cc1 (centres undefined)	none (no result: hNpr1 antagonist, FLuc inh)
CCCOc1ccc(CNC(=O)[C@H]2CCC[C@H]2NC(=O)c2ccc(OC)cc2)cc1	none

Screens (PubChem BioAssay)
